Source: PubChem BioAssay (Broad Institute)
Tg IFNy HTS – T. gondii growth inhibition under IFN-gamma; Toxoplasma gondii growth in IFN-gamma-treated host cells; stronger effect = lower value; activity change, negative = inhibition, % (concentration not given with the values); actives 3.8% (n = 69,000); AID 1259416; in the data active = activity change below about -70%, passing the limit was not always enough;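 note: host cells are HeLa cells infected with Toxoplasma gondii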
Numbers stand for hits; i = inactive; ! = repeats disagree. Only a selection was taken, and hits are over-represented in it overall.

SMILES	Tg IFNy HTS
CNC(=O)c1ccc(-c2ccnc3c2ccn3C)o1	i
Cc1cccc(C(=O)N2CCC3(CC2)Nc2ccc(Cl)cc2-n2cccc23)c1	i
COc1cccc(CNC(=O)c2nc(Nc3ccc(C)cc3)c3ccccc3n2)c1	-101
O=C(CSc1nnc(Cc2ccccc2)n1-c1cccc(Cl)c1)Nc1nccs1	i
Cc1cc(C)n(Cc2nc(-c3ccc(NC(=O)CCc4ccccc4)cc3)oc2C)n1	i
COc1ccc(CNc2nc(SCc3ccc(F)cc3)nc3ccccc23)cc1	i
O=C(C1CCC1)N1C[C@@H](O)[C@H](NCc2cccnc2)C1	i
CCc1cc(C(C)Nc2nc(-c3cccnc3)nc3c2CNC3)on1 (stereo unspecified)	-88
CN(C)C(=O)c1ccc(-c2ccc(Cn3ccnc3)cc2)cc1	i
Cc1c(NC(=O)c2ncoc2-c2ccc(F)cc2)c(=O)n(-c2ccccc2)n1C	i
NC(=O)c1cnc2n1CCN(C(=O)COCC1CCCCO1)C2 (stereo unspecified)	i
CC(=O)Nc1ccc(S(=O)(=O)N2CCC(n3cnc4cccnc43)CC2)cc1	-96
O=c1ccc2cc3ccoc3cc2o1	i
O=S(=O)(NCc1cccs1)c1ccccc1	i
CN(C)CC(=O)N1CC[C@H]2[C@H]1CC(=O)N2c1ccsc1	i
COc1ccc(C2CCCN2C(=O)c2ccc(=O)n(CC(=O)Nc3nccs3)c2)cc1 (stereo unspecified)	i
Cn1nc(Cn2ccnc2)c2c1CN(C(=O)c1ccoc1)C2	i
O=C(c1ccc2c(c1)OCO2)N1CCCCC1	i
CCOC(=O)N1CCN(Cc2nc(C(c3ccccc3)c3ccccc3)no2)CC1	i
NCCc1cccc(-c2cc(NCCO)nc3[nH]ccc23)c1	i
CCN1c2cc(C)ccc2-n2cccc2C12CCN(C(=O)c1ccc(OC)cc1)CC2	-90
O=C(Nc1cnn(C23CC4CC(CC(C4)C2)C3)c1)C1CC(c2c(F)cccc2Cl)=NO1 (stereo unspecified)	-84
Cc1ccc(Cl)cc1NC(=O)Cn1ncc2c(N3CCCC3)ncnc21	i
O=C(c1ccn[nH]1)N1CCC2(CC(=O)N(c3ccc(F)cc3)C2)C1 (stereo unspecified)	-92.1
O=C(Cn1ncc2c(N3CCN(c4ccccc4)CC3)ncnc21)Nc1cccc(F)c1	-85
SMILES	Tg IFNy HTS
O=C(Nc1cccnc1)c1cc(-c2cnc(N3CCCC3)nc2)cn1CC1CC1	i
CN(C)CCCOc1cccc(C(=O)O)c1	i
C[C@@H]1CCCCO[C@@H](CN(C)Cc2ccc(Cl)c(Cl)c2)[C@H](C)CN([C@@H](C)CO)C(=O)c2cc(NS(=O)(=O)c3cccs3)ccc2O1	i
CCCCNc1nc(-c2nnc(-c3ccccc3)o2)nc2ccccc12	-89
COc1ccc(S(=O)(=O)Nc2ccc3c(c2)OC[C@@H](C)N(Cc2cc(F)ccc2F)C[C@@H](C)[C@H](OC)CN(C)C3=O)cc1	-90
Cc1ncc(-c2ccncc2C)c(C2CCC(CNC(=O)c3oc(C)nc3C)CC2)n1 (stereo unspecified)	i
Cc1n[nH]c(C)c1CCc1cc(=O)[nH]c(N2CCCC(C)C2)n1 (stereo unspecified)	i
CCc1ccccc1Nc1nc(-c2ccc(OC)cc2)nc2ccccc12	i
CC(C)Oc1cc(N2CCOC(C(F)(F)F)C2)nc(N)n1 (stereo unspecified)	i
O=C(c1cc2cc(F)ccc2[nH]1)N1CCC(CO)(CCOc2ccccc2)CC1	i
O=C(COc1ccc2c(c1)OCO2)N1CCN(C(=O)c2ccco2)CC1	i
CC(Cc1ccsc1)Nc1ccnc(C(=O)NC2CC2)c1 (stereo unspecified)	i
COc1ccc(S(=O)(=O)Nc2ccc3c(c2)C(=O)N([C@@H](C)CO)C[C@@H](C)[C@H](CN(C)C(=O)Nc2c(C)noc2C)OCCCC[C@@H](C)O3)cc1	i
O=C(c1ccc[nH]1)N1Cc2nccn2CC(CN2CCCC2)C1 (stereo unspecified)	i
Cc1cnc(-n2cnnc2)c(-c2ccc(S(C)(=O)=O)cc2)c1	i
CCc1ccc(NC(=O)N2CCC3(CC2)NC(=O)c2cc(Cl)ccc2N3C)cc1	i
O=C(c1ccn[nH]1)N1CCC(c2cc3nc(-c4cccs4)cc(C(F)(F)F)n3n2)C1 (stereo unspecified)	i
CCn1c(-c2cc(NC(=O)c3cccnc3)n[nH]2)cc2ccc(OC)cc21	i
O=C(O)c1ccc2nc3c(nc2c1)-c1cccc2cccc-3c12	-110
Cn1ccnc1CN1CCN(Cc2nc(-c3ccc4c(c3)OCO4)no2)CC1	i
Cc1nc(CC(=O)N2CCCCC2c2[nH]ncc2C)cs1 (stereo unspecified)	i
CC(C)Oc1ncnc2c1CCN(C(=O)[C@H]1CCCO1)CC2	i
COc1ccc2c3c(n(C)c2c1)[C@@H](CO)N(C(=O)Nc1ccc(F)cc1)CC31CCN(S(=O)(=O)c2cccc(C)c2)CC1	-75
COc1ccc(CC2CN(C(=O)c3cc(C(C)C)n4ncnc4n3)CCO2)cc1 (stereo unspecified)	i
c1ccc(CNc2cc(-c3nccc4occc34)c3cc[nH]c3n2)nc1	i
SMILES	Tg IFNy HTS
COc1ccc(C2c3[nH]c4ccccc4c3CCN2C(=O)c2ccc(N(C)C)cc2)cc1 (stereo unspecified)	i
CC(C)Cc1cc(CNc2nc(-c3cccnc3)nc3c2CCNC3)no1	i
CC(=O)Oc1cccc(C(=O)O)c1OC(C)=O	i
CCCSCCCNc1nc(-c2nnc(-c3ccccc3)o2)nc2ccccc12	-92
O=C(Nc1ccc(N2CCCS2(=O)=O)cc1)c1ccc2nc(C(F)(F)F)[nH]c2c1	i
O=C(O)C1CCN(c2ncnc3ccccc23)CC1	i
Cc1cc(C(=O)N2CCC(N(C)C)CC2C(=O)O)c(C)o1 (stereo unspecified)	i
Cc1ccc(NC(=O)c2nn(C)cc2Br)cc1C	i
COc1ccc2c(c1)NC1(CCN(S(=O)(=O)c3cc(C)cc(C)c3)CC1)c1cccn1-2	i
c1ccc(C2=N[C@H](c3ccccc3)[C@H](c3ccccc3)N2)cc1	i
O=S(=O)(Cc1ccco1)Cc1nc(-c2ccc3c(c2)OCCO3)cs1	i
Cc1cc(C)n(-c2ccc(CCC(=O)Nc3nc(-c4ccccn4)cs3)cc2)n1	-98
Cc1cc2ncc(-c3ccccc3)nc2cc1C	i
CN(C)CCCNC(=O)c1ccc2ccc(N3CCN(Cc4cccnc4)CC3)n2c1	-86.8
COc1cc(C(=O)N2CCc3c([nH]c4ccccc34)C2c2ccc(SC)cc2)cc(OC)c1OC (stereo unspecified)	i
O=C(c1ccc(=O)[nH]c1)N1CCOc2c(O)cc(-c3nc4ccccc4s3)cc2C1	i
CCOC(=O)c1c(NC(=O)CSc2nc(C)cc(C)n2)sc2c1CCC2	i
CO[C@@H]1CN(C)C(=O)c2cc(NC(C)=O)ccc2OC[C@H](C)N(Cc2ccncc2)C[C@H]1C	i
Cc1nnc(-c2ccccc2-c2cccc3ccnn23)s1	i
Cc1nc2ccccn2c1CC(=O)Nc1ccc(C2CCc3nncn3C2)cc1 (stereo unspecified)	i
O=C(NC1CCC12CCN(Cc1ccco1)CC2)c1cnccn1 (stereo unspecified)	i
CCN1c2cc(C)ccc2-n2cccc2C12CCN(C(=O)Nc1ccccc1C(F)(F)F)CC2	i
Cc1ncsc1C(=O)N1CCC2(CCC(CC(=O)O)CC2)CC1	i
O=C(NC1CCCC1)c1nc2c(o1)CN(C(=O)CO)C2	i
CCN1c2cc(C)ccc2-n2cccc2C12CCN(C(=O)Nc1ccc(F)cc1F)CC2	i
N#CCOc1ccc(Br)cc1	i
